Data: PubChem BioAssay
Calls of active or inactive are those of the source.

Experiments:
[1] = tested on: Human papillomavirus type 1a protein E7 (residues 44-93); experiment: HPV1a E7 fragment binders on microarrays, primary screen, biochemical, small-molecule microarray, residues 44-93, 635 nm fluorescence (AID 1108); conditions: small-molecule microarray binding, fluorescence 635 nm; higher = more signal;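 also: E7 fragment applied at 1 µg/mL in TBST for 1 h at 4 C; score combines spot fluorescence with its signal to noise ratio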
[2] = modulators of HCV replicon luciferase signal, primary screen, HCV replication inhibitor project, Huh7 cells, luciferase reporter (AID 1109); conditions: 48 h, higher = more signal;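 also: huh7 hepatoma cells harbouring a luciferase neomycin HCV replicon reporter; luciferase luminescence as measure of HCV replicon replication; test concentration not given here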
[3] = target: Left-right determination factor 2 (Homo sapiens) (UniProt O00292); experiment: LEFTY2 binders on small-molecule microarrays, primary screen, biochemical, small-molecule microarray, 635 nm fluorescence scan (AID 1110); conditions: LEFTY2 binding, higher = more signal
[4] = target: Calmodulin-1 (Homo sapiens) (UniProt P0DP23); experiment: CALM1 binders on microarrays, EGTA buffer, profiling panel, biochemical, small-molecule microarray, Cy5-labelled CALM1 (AID 1111); conditions: Cy5-CALM1 binding fluorescence, higher = more signal;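 also: labelled calmodulin applied in Tris saline Tween buffer holding calcium plus EGTA and DTT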
[5] = target: Calmodulin-1 (Homo sapiens) (UniProt P0DP23); experiment: calcium-bound CALM1 binders on microarrays, profiling panel, artefact control for SMM control-protein annotation, biochemical, small-molecule microarray, Cy5-labelled CALM1, plus calcium (AID 1112); conditions: Cy5-CALM1 binding fluorescence, higher = more signal;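 also: score merges spot fluorescence with signal to noise from triplicate slides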
[6] = small-molecule microarray binders of probe aWnt5a, primary screen, biochemical, biotinylated probe, 635/667 nm fluorescence (AID 1113); conditions: higher = more signal;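 also: score merges 667 nm fluorescence intensity with signal-to-noise per printed feature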
[7] = small-molecule microarray binders of probe aShh, primary screen, biochemical, biotinylated probe, 635/667 nm fluorescence (AID 1114); conditions: higher = more signal;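 also: probe is biotin-labelled aShh protein from a stem cell growth factor screen; measures binding of labelled protein to compounds printed on the slide; score merges feature fluorescence at 667 nm with signal-to-noise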
[8] = small-molecule microarray binders of probe aNog, primary screen, biochemical, biotinylated probe, 635/667 nm fluorescence (AID 1115); conditions: higher = more signal;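 also: probe is biotinylated aNog protein used at 0.15 µg/mL for 1 h at 4 C; z-score combines 667 nm fluorescence of each spot with its signal to noise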
[9] = target: Torsin-1A-interacting protein 1 (Homo sapiens) (UniProt Q5JTV8); experiment: LAP1 binders from COS7 cell lysate, primary screen, small-molecule microarray, 635/667 nm fluorescence (AID 1116); conditions: COS7-hLAP1 lysate binding, 635 nm fluorescence, higher = more signal
[10] = target: Alpha-bungarotoxin (Bungarus multicinctus) (UniProt P60615); experiment: alpha-bungarotoxin binders on microarray, profiling panel, artefact control for SMM control protein annotation, biochemical, small-molecule microarray, Alexa647 label, 635/667 nm fluorescence (AID 1117); conditions: alpha-BTX-A647 binding fluorescence, higher = more signal
Albumin (Bos taurus) = Albumin (Bos taurus) (UniProt P02769); experiment: bovine serum albumin binders on microarray, profiling panel, artefact control for SMM control protein annotation, biochemical, small-molecule microarray, Alexa647 label, 635/667 nm fluorescence (AID 1118); conditions: BSA-A647 binding, fluorescence 635 nm, higher = more signal;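 also: score merges 667 nm emission intensity and signal-to-noise per printed compound spot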
[11] = small-molecule microarray binders of probe aXIP, primary screen, biochemical, NeuroSMM set, 635/667 nm fluorescence (AID 1119); conditions: higher = more signal, called active from +8 up or from −8 down;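 also: probe is the protein aXip251-270 applied at 1 µg/mL to compound-printed slides; binding of probe to printed compounds measured as 667 nm fluorescence plus signal to noise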
[12] = small-molecule binders of probe aNOTCH3, primary screen, biochemical, small-molecule microarray, 635/667 nm fluorescence (AID 1120); conditions: higher = more signal;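 also: probe is a biotin-tagged antibody raised against NOTCH3 rather than NOTCH3 protein; score merges spot fluorescence near 667 nm with spot signal to noise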
[13] = small-molecule binders of probe aNOTCH2, primary screen, biochemical, small-molecule microarray, 635/667 nm fluorescence (AID 1121); conditions: higher = more signal;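 also: score merges feature fluorescence read at 667 nm with its signal to noise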
[14] = target: Carbonic anhydrase 2 (Homo sapiens) (UniProt P00918); experiment: CAII small-molecule binders, profiling panel, biochemical, small-molecule microarray, Alexa647-labelled CAII (AID 1122); conditions: CAII-A647 binding fluorescence, higher = more signal
[15] = COS7 lysate on small-molecule microarray, probe aHis, 635 nm (AID 1123); conditions: COS7 cell lysate, fluorescence, higher = more signal;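 also: z-score combines 667nm fluorescence intensity with signal-to-noise per printed compound spot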
[16] = compound binding in COS7 lysate, probe aLAP1, primary screen, cell lysate, small-molecule microarray (AID 1124); conditions: probe aLAP1, fluorescence, higher = more signal;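 also: lysate comes from COS7 cells expressing LAP1 and is applied at 0.3 µg/mL; score merges spot fluorescence near 667 nm with signal-to-noise over triplicate slides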
Sam68 (KHDRBS1) = experiment: Sam68 small-molecule binders, primary screen, biochemical, small-molecule microarray, 635 nm fluorescence (AID 1125); conditions: small-molecule microarray binding, higher = more signal;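 also: score merges 667 nm channel intensity with signal to noise over triplicate slides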
[17] = tested on: Chordin-like protein 2 (CHRDL2); experiment: CHRDL2 small-molecule binders, primary screen, biochemical, small-molecule microarray, 635 nm fluorescence (AID 1126); conditions: small-molecule microarray binding, fluorescence 635 nm; higher = more signal;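 also: printed compound slides probed with Chrdl2 protein at 4 µg/mL for 1 h at 4 C; score merges 667 nm emission intensity with signal to noise over three replicate slides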
[18] = target: Concanavalin-A (Canavalia ensiformis) (UniProt P02866); experiment: ConA small-molecule binders, primary screen, artefact control for SMM control protein annotation, biochemical, small-molecule microarray, Alexa647 label, 635 nm (AID 1127); conditions: ConA-A647 binding fluorescence, higher = more signal;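 also: z combines 667 nm emission intensity with signal-to-noise across three replicate slides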
Sequence of Concanavalin-A (Canavalia ensiformis) (P02866 whole entry, looked up): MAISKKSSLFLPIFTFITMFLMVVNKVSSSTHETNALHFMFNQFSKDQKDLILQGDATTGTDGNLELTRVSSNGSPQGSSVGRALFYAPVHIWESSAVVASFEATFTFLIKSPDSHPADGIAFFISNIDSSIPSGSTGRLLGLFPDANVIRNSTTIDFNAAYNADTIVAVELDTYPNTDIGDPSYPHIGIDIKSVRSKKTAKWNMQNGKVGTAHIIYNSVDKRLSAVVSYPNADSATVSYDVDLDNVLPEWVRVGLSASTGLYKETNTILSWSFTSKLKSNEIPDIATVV

Sequence of Albumin (Bos taurus) (P02769 whole entry, looked up): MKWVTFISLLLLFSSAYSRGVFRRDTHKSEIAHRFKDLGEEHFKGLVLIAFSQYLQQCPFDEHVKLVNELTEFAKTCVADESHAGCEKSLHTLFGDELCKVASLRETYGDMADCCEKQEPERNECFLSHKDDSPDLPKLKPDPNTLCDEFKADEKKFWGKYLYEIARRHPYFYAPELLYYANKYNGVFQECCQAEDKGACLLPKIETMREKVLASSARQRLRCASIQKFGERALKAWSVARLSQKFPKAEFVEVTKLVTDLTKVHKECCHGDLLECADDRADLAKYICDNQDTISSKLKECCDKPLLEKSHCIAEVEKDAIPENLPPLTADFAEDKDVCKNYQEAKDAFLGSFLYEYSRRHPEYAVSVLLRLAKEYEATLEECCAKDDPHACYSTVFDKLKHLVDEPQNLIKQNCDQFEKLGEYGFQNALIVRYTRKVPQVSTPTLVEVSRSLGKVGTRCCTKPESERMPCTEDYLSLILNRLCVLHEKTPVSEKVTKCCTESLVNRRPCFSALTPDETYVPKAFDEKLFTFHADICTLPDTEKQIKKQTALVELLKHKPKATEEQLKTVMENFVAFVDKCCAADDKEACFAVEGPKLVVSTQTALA
Sequence of Alpha-bungarotoxin (Bungarus multicinctus) (P60615 whole entry, looked up): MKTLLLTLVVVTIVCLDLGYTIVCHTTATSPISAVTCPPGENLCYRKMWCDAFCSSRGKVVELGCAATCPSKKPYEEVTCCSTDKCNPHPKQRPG
Sequence of Left-right determination factor 2 (Homo sapiens) (O00292 whole entry, looked up): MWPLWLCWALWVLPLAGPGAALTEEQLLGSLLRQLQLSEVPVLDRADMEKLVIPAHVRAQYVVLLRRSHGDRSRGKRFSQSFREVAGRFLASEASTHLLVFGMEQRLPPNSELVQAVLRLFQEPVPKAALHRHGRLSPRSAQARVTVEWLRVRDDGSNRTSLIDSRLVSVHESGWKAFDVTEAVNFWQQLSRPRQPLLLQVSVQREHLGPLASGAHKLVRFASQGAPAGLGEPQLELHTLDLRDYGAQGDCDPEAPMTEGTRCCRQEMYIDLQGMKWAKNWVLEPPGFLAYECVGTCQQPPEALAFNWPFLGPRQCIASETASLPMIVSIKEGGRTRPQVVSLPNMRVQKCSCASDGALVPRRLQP
Sequence of Torsin-1A-interacting protein 1 (Homo sapiens) (Q5JTV8 whole entry, looked up): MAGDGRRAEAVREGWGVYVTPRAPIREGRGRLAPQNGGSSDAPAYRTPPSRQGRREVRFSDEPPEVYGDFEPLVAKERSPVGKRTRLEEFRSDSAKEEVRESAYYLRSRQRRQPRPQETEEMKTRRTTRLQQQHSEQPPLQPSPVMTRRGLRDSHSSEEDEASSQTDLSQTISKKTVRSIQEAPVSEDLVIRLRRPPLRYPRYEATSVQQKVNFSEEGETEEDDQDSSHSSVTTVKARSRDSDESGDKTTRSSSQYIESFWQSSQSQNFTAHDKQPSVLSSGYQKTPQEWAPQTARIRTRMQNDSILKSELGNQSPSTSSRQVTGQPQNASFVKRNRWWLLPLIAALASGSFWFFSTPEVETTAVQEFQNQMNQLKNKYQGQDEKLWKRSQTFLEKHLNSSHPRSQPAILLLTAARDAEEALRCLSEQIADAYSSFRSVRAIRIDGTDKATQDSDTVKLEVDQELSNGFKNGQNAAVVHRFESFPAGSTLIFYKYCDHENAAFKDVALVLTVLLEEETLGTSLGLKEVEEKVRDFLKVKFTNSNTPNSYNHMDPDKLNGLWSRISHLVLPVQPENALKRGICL

Row | SMILES | composite z-score [1] | z-score [2] | composite z-score [3] | composite z-score [4] | composite z-score [5] | composite z-score [6] | composite z-score [7] | composite z-score [8] | composite z-score [9] | composite z-score [10] | composite z-score (Albumin (Bos taurus)) | composite Z-score [11] | composite z-score [12] | composite z-score [13] | composite z-score [14] | composite z-score [15] | composite z-score [16] | composite z-score (Sam68 (KHDRBS1)) | composite z-score [17] | composite z-score [18]
1 | C[N+](C)(C)CCCCCCNC(=O)[C@H]1C[C@H]2C(=O)N[C@@H](Cc3ccccc3)C(=O)N2[C@H]1c1ccc(O)cc1 | -0.306 | 0.975 | 1.09 | -0.667 | -0.973 | 0.0873 | -0.0146 | -0.175 | 0.302 | 0.966 | -0.459 | -0.505 (inactive) | -0.0471 | -0.137 | 0.4 | 1.05 | 0.0686 | 0.479 | 1.37 | 0.547
2 | COC(=O)c1nc2oc1CC[C@@H](CO)NC(=O)N(C)Cc1cnnn1C[C@H](Cc1ccccc1)NC2=O | -0.367 | -0.421 | -1.07 | -0.677 | -0.319 | -0.159 | -0.0035 | -0.321 | 0.122 | 1.25 | 0.771 | 0.15 (inactive) | -0.182 | -0.167 | 0.853 | 0.205 | 0.321 | -0.0671 | -0.873 | -0.343
3 | COc1ccc(NC(=O)O[C@H]2[C@H](OC(=O)Nc3ccccc3)[C@H](OC(=O)Nc3ccccc3)[C@@H](OC)O[C@@H]2CO)cc1 | 1.25 | -2.76 | 0.249 | 0.692 | -0.17 | 0.161 | 0.163 | -0.413 | 0.634 | 1.12 | 0.693 | 1.58 (inactive) | 0.861 | 0.28 | 0.703 | 2.87 | 0.197 | 1.31 | 0.181 | 0.946
4 | C[N+](C)(C)CCCC[C@@H]1NC(=O)[C@H]2C[C@@H](C(=O)NCCCCCCN)[C@@H](c3ccc(O)cc3)N2C1=O | 1.17 | -0.481 | 0.0608 | 0.756 | 0.342 | 0.127 | 0.541 | 0.0561 | 0.567 | 0.925 | 0.98 | 0.289 (inactive) | 0.201 | 0.14 | 0.685 | 1.08 | -0.186 | 1.23 | -0.117 | 1.13
5 | CC(C)(C)N1CC=CC23O[C@@H]4C=CCOC(=O)[C@@H]4[C@H]2C(=O)N(CCCCCCO)[C@@H]3C1=O (stereo not given in full) | -1.38 | 0.397 | -0.84 | -0.243 | -0.123 | -0.206 | -0.291 | -0.357 | -0.252 | -0.348 | 0.277 | 0.395 (inactive) | -0.359 | -0.112 | 0.879 | -0.112 | 0.483 | -0.551 | -0.677 | -0.375
6 | CCOC(=O)C[C@H]1[C@H](OC(=O)c2cc3ccccc3oc2=O)[C@@H](NC(=O)Cc2ccc(OC)cc2)c2cc(OCCCO)ccc2N1C(=O)c1ccc2ccccc2n1 | 0.178 | -0.664 | 0.774 | -0.0597 | -0.399 | 0.0257 | -0.214 | 0.0023 | 0.514 | 0.26 | -0.116 | -0.431 (inactive) | -0.152 | -0.0666 | 0.353 | 0.303 | 0.096 | 0.206 | 0.583 | 0.0304
7 | COCCOC(=O)N1C(=O)[C@@]2(c3cc(C#CC4=CCCCC4)ccc31)[C@H](c1ccccc1OCCO)N1[C@H](c3ccccc3)[C@H](c3ccccc3)OC(=O)[C@H]1[C@@H]2C(=O)Nc1nc2ccccc2s1 | 1.33 | -2.23 | 0.526 | 1.36 | 0.13 | -0.0236 | 0.0253 | 0.904 | 0.666 | 1.48 | 0.526 | -0.243 (inactive) | 0.158 | -0.0047 | 0.236 | 1.06 | -0.375 | 1.32 | 0.454 | 1.15
8 | CC(C)C[C@@H]1NC(=O)[C@@H]2C[C@H](C(=O)NCCCCCN)[C@H](c3ccc(O)cc3)N2C1=O | 1.36 | -0.196 | 1.46 | 1.17 | 0.953 | -0.0194 | 0.108 | -0.651 | 1.19 | 1.2 | 0.85 | -0.285 (inactive) | -0.169 | -0.102 | 0.577 | 1.48 | 0.17 | 1.33 | 0.25 | 1.17
9 | COc1ccc(C(O)C2C=CC3C(=O)N(c4ccccc4)C(=O)C3N2Nc2ccc([N+](=O)[O-])cc2)cc1 (stereo not given) | 0.487 | -0.925 | -0.425 | 1.45 | 0.622 | 0.315 | 0.109 | -0.064 | 1.66 | 1.32 | 0.968 | 1.19 (inactive) | 0.84 | 0.495 | 0.637 | 2.86 | 0.64 | 1.31 | -0.936 | 0.989
10 | COCCCNC(=O)[C@@]1(Sc2ccc(C)cc2)CC(=O)N(C2CCCCC2)[C@@H]1c1ccc(CO)cc1 | 0.104 | -1.19 | -0.942 | -0.206 | 0.0573 | -0.0799 | -0.0643 | 0.684 | 0.447 | -0.255 | -0.111 | -0.513 (inactive) | -0.337 | -0.12 | 0.71 | 1.62 | 1.21 | -0.281 | -0.975 | -0.305
11 | CN1C(=O)C2C=CC(C(O)c3ccccn3)N(N(c3ccccc3)c3ccccc3)C2C1=O (stereo not given) | -0.686 | -0.276 | -0.0321 | 0.0023 | -0.0692 | -0.0735 | 0.0684 | 0.427 | 1.07 | 0.451 | 0.206 | 1.31 (inactive) | -0.004 | -0.0166 | 0.822 | -0.123 | 1.04 | -0.349 | 0.227 | 0.291
